Bioassay records deposited in PubChem BioAssay by Sanford-Burnham Center for Chemical Genomics.
A selection: hits, their analogues and other compounds. The true share with any hit is near 2.6%.
PHOSPHO1 block: blocks human PHOSPHO1 phosphatase activity; Q8TCT1; recombinant PHOSPHO1, absorbance phosphatase assay; inhibition, % at 13.3 µM; hit rate 1.1% among 290,000; in the data active means inhibition above about 60%
Target sequence (Q8TCT1 whole entry, looked up): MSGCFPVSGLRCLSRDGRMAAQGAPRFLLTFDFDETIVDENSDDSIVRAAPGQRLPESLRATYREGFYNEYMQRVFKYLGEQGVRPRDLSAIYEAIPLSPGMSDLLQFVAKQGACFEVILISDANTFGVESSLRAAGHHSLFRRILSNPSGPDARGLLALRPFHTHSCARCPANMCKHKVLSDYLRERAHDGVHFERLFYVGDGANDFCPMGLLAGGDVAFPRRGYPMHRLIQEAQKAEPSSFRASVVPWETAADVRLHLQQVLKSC
MLLE-PAM2 inh: inhibitors of microRNA-mediated deadenylation, human PABP1 MLLE binding | inhibition, % at 20 µM | GST-MLLE / FITC-PAM2 fluorescence polarization | hit rate 0.36% among 360,000 | P11940; in the data active means inhibition above about 35%, passing the limit was not always enough
eIF4H FP inh: inhibitors of RNA binding by human eIF4H; inhibition, % at 35 µM; hit rate 0.94% among 290,000; AID 2012; eIF4H fluorescence polarization binding assay;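 further: calls also rest on retests at 20 µM and on dose response follow-up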
CRFBP-R2 block: CRF-BP/CRF-R2 complex antagonism; hit rate 0.59% among 350,000; inhibition, % at 11.8 µM; HEK293 CRF-R2/CRF-BP, CRF-induced calcium fluorescence;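 active means inhibition of the ligand-induced calcium signal above about 50% at the single tested concentration, limit read from the data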
PABP polyA inh: blocks human PABP binding to poly(A) RNA. P11940. fluorescence polarization. inhibition, % at 35 µM. hit rate 1% among 290,000. AID 2014;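 further: calls also rest on retests at 20 µM and on dose response follow-up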
Each line names hits and unclear results; the compound was inactive in the other large screens. Unless noted, how the calls were made is not given here.

C=C1Cn2c(nnc2-c2ccc(Cl)cc2)S1	PHOSPHO1 block 70
CCOC(=O)C1=C(C)N=C2SCCC(=O)N2[C@@H]1/C=C/c1ccccc1	none
O=C(O)c1ccc(-n2c(-c3ccc(Br)cc3)n[nH]c2=S)cc1	PHOSPHO1 block 102.7
CCC1=NN2C(=N)/C(=C\c3cccn3-c3ccc(OC)cc3)C(=O)N=C2S1	none
N#CC(=C1C=C(Br)C(=NO)C=C1Cl)c1cccc2ccccc12	none (no result: PHOSPHO1 block, eIF4H FP inh, PABP polyA inh)
CCC(c1nnc(SCC(=O)Nc2cccc(S(N)(=O)=O)c2)n1Cc1ccccc1)N(C)C (centres undefined)	none
C[C@H]1CCCCO[C@H](CN(C)S(=O)(=O)c2cn(C)cn2)[C@@H](C)CN([C@@H](C)CO)C(=O)c2cc(NS(=O)(=O)c3ccccc3)ccc2O1	none (no result: PHOSPHO1 block, eIF4H FP inh, PABP polyA inh)
Cc1ccc(CNC(=O)[C@H](Cc2ccccc2)NC(=O)C2CCNCC2)cc1	none
CC(C)(C)c1cc(-c2csc(Nc3ccccc3)[n+]2Cc2ccc(C(=O)O)cc2)cc(C(C)(C)C)c1O	eIF4H FP inh 52.4, PABP polyA inh 5.2
CC(C)NC(=O)N(C)C[C@H]1Oc2ncc(Br)cc2C(=O)N([C@H](C)CO)C[C@@H]1C	none (no result: PHOSPHO1 block, eIF4H FP inh, PABP polyA inh)
COc1ccccc1NC(=S)NNC(=O)c1nn(C)c(C)c1Cl	PHOSPHO1 block 79
C[n+]1cc(-c2ccccc2)n2c1CCCCC2	PABP polyA inh 65
Cc1ccc(S(=O)(=O)NC(=O)COc2ccccc2C)c(C)c1	none
O=C(NNC(=S)Nc1ccc(Br)cc1)c1ccccc1	none
Clc1ccc(-n2nnnc2SCc2c(-c3ccccc3)nc3sccn23)cc1	PHOSPHO1 block 97.5
Cc1cccc(N2CC(C(=O)OCc3ccc([N+](=O)[O-])cc3)CC2=O)c1 (centres undefined)	PHOSPHO1 block 60
C[N+]1(CC(=O)OCCCC2CCCCC2)CCCC1	PABP polyA inh 54.6
CC(C)(C)c1csc(NC(=O)C2=COCCO2)n1	none (no result: PHOSPHO1 block, eIF4H FP inh, PABP polyA inh)
Cc1cc(=O)n2[nH]c(-c3ccsc3-n3c(C)ccc3C)cc2n1	eIF4H FP inh 75, PABP polyA inh 81
CC(=O)O/N=C/c1c(C)c(C=O)n2ccccc12	PABP polyA inh 55
COc1ccc(Cc2nnc(N/N=C/c3ccc(O)cc3O)[nH]c2=O)cc1OC	none
CCOc1cc(CNCC(O)c2ccccc2)cc(Cl)c1OC (centres undefined)	PHOSPHO1 block 62
CCOC(=O)CN1NC2(CCCCCCC2)NC1=S	none
Cc1cc(C(=O)CSc2nc(N)cc(N)n2)c(C)n1-c1cccc(C(F)(F)F)c1	eIF4H FP inh 56
CCOc1ccc(S(=O)(=O)N2CCCCC2)cc1NC(=O)C1CCCC1	none (no result: PHOSPHO1 block, eIF4H FP inh, PABP polyA inh)
CCN(c1ccccc1)S(=O)(=O)c1cccc(C(=O)Nc2cccc(C)n2)c1	none (no result: PHOSPHO1 block, eIF4H FP inh, PABP polyA inh)
O=C(O)c1ccccc1-c1ccc(C=c2sc3nc4cc(Br)cnc4n3c2=O)o1	none (no result: PHOSPHO1 block, eIF4H FP inh, CRFBP-R2 block, PABP polyA inh)
O=C1C2C3C=CC(CC3)C2C(=O)N1c1nccs1 (centres undefined)	eIF4H FP inh 105, PABP polyA inh active
CN1CCc2c(sc(/N=C/c3ccco3)c2C(N)=O)C1	eIF4H FP inh 68, PABP polyA inh 57
COc1ccc(S(=O)(=O)NN=C2CCCCC2)cc1	PHOSPHO1 block 74
COC(=O)c1ccccc1NC(=O)CC(=O)Nc1ccccc1C(=O)OC	none
Cc1onc(-c2c(F)cccc2Cl)c1C(=O)Nc1c(C)n(C)n(-c2ccccc2)c1=O	none
Cc1cccc(NC(=S)NNC(=O)c2csc3c2CCCC3)c1	MLLE-PAM2 inh 38
COc1ccc(S(=O)(=O)N2CCN(CC(=O)NC3CC3)CC2)cc1	PHOSPHO1 block 62
COc1cc2cc(/C=C/C(=O)c3ccco3)c(Cl)nc2cc1OC	eIF4H FP inh 77, PABP polyA inh 90
N#Cc1ccc(OCC(=O)Nc2ccccc2NS(=O)(=O)c2cccs2)cc1	eIF4H FP inh 53, PABP polyA inh active
CCCNC(=O)C1(C)CCCN(C(=O)COCc2ccccc2)C1 (centres undefined)	none (no result: PHOSPHO1 block, eIF4H FP inh, CRFBP-R2 block, PABP polyA inh)
CC(C)Cn1cc(C(=O)N2CCOCC2)c2c3ccccc3n(C)c2c1=O	none
CCc1c(C)sc(NC(=O)c2cc(C)on2)c1C#N	none
c1ccc(C2=NNC(c3ccccn3)=NN2)nc1	MLLE-PAM2 inh 43.1
CC(C)OC(=O)[C@H]1[C@H](c2ccc(Cl)cc2)[C@@](C#N)(C(N)=O)[C@@H]2C=CC(C(N)=O)=CN21	eIF4H FP inh 53, PABP polyA inh 64
N#Cc1c(-c2ccccc2)nc(SCc2cccc(Cl)c2)[nH]c1=O	CRFBP-R2 block 56
CCN(CC)c1ccc(/C=N/Nc2nc(C)cc(C)n2)cc1	none
CC(=O)Nc1cc(-c2cccc(F)c2)cn2c(-c3ccc(F)cc3)cnc12	none (no result: PHOSPHO1 block, eIF4H FP inh, CRFBP-R2 block, PABP polyA inh)
COC(=O)c1ccccc1NC(=O)C(=O)NCc1ccncc1	PHOSPHO1 block 66
CN(C)C(=O)N1CCc2ccc([N+](=O)[O-])cc21	none (no result: PHOSPHO1 block, eIF4H FP inh, PABP polyA inh)
Cc1cccn2c(=O)c3cc(C(N)=S)c(=N)n(CCCN4CCOCC4)c3nc12	eIF4H FP inh 74.8, PABP polyA inh active
Cc1ccc(C(=O)NC(=S)c2c(C)cc3ccccn23)cc1	none (no result: PHOSPHO1 block, eIF4H FP inh, PABP polyA inh)
CCN(CC)c1ccc(NC(=O)c2ccco2)cc1	PHOSPHO1 block 61.1
CC(C)CS(=O)(=O)C1=NN2C(=N)/C(=C\c3ccc(OC(=O)c4ccco4)cc3)C(=O)N=C2S1	eIF4H FP inh 66.5, PABP polyA inh 60.7
CN(C(=S)NC(=O)c1ccccc1)c1c(N)n(Cc2ccccc2)c(=O)[nH]c1=O	MLLE-PAM2 inh 40
S=c1[nH]ncn1/N=C/c1ccccc1	PHOSPHO1 block 88.9
CCOC(=O)N1CCN(C(=O)C2CCC(=O)N(CCCN3CCCC3=O)C2)CC1 (centres undefined)	none
S=c1[nH]nc(-c2ccc(Br)cc2)n1-c1ccc(Br)cc1	none
COCCc1ccc(OC2(C)CCN(Cc3ccc(OC)c4ccccc34)C2)cc1 (centres undefined)	none (no result: PHOSPHO1 block, eIF4H FP inh, CRFBP-R2 block, PABP polyA inh)
CCOC(=O)c1c(-c2ccc(C)o2)csc1NC(=S)NC(=O)c1ccc(F)cc1	MLLE-PAM2 inh 45.9
COC1C(CO)OC(n2c3c(Cl)cccc3c3c4c(c5c6cccc(Cl)c6[nH]c5c32)C(=O)NC4=O)C(O)C1O (centres undefined)	none (no result: PHOSPHO1 block, eIF4H FP inh, PABP polyA inh)
S=C1SCN(Cc2ccccn2)CN1Cc1ccco1	PHOSPHO1 block 94
Cc1ccc(-c2c(C)c(-c3ccc(F)cc3)nc(N)c2C#N)o1	eIF4H FP inh 76, PABP polyA inh 75
CCNC1=C(Cl)C(=O)c2ccccc2C1=O	none
O=C(Nc1c(-c2ccc(Cl)cc2)[nH][nH]c1=O)c1ccc(Br)cc1	none (no result: PHOSPHO1 block, eIF4H FP inh, CRFBP-R2 block, PABP polyA inh)
C=CCOc1ccc(/C=C2\SC(=S)N(C(C(=O)O)c3ccccc3)C2=O)cc1 (centres undefined)	CRFBP-R2 block 55
CC1=C(C(=O)OCc2ccccc2)C(/C=C/c2ccccc2)N2C(=O)CCSC2=N1 (centres undefined)	CRFBP-R2 block 69.2
Cc1cn(C2CC(O)C(CO)O2)c(=O)n(Cc2ccccc2)c1=O (centres undefined)	none (no result: PHOSPHO1 block, eIF4H FP inh, PABP polyA inh)
